Source: the supplement of paper PMC10515830
Structures can show the parent of a compound that is named as a salt.

Tests used:
Conditions in all cases: 10 µM; exposure time 6 h
[1] = system: Danio rerio larvae (5 dpf); assay: difference in excitability vs DMSO (percentage points); higher = more excitable than DMSO
How it was run: (§1)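 Wild-type zebrafish larvae at 5 dpf were kept in 96-well plates and exposed for 6 h to 100 µL egg water holding library compound at a final concentration of 10 µM. From 3 h into exposure, the plates were held at 28.5 ℃ and photographed every 6 s through a 3-h programme of moving lines and 100 ms, 400Hz tones. Each behaviour was scored by Z-LaP Tracker, a DeepLabCut model, and averaged over 48 larvae per compound. Every value gives the compound mean minus the vehicle control mean, in percentage points.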

[2] = system: Danio rerio larvae (5 dpf); assay: difference in startle response vs DMSO (percentage points); higher = stronger startle than DMSO
How it was run: as §1

[3] = system: Danio rerio larvae (5 dpf); assay: difference in activity during first hour vs DMSO (percentage points); higher = more activity than DMSO
How it was run: as §1

[4] = system: Danio rerio larvae (5 dpf); assay: difference in habituation to acoustic stimuli vs DMSO (percentage points); higher = more habituation than DMSO
How it was run: as §1

[5] = system: Danio rerio larvae (5 dpf); assay: difference in combined optomotor response to red, green and blue moving lines vs DMSO (percentage points); higher = stronger optomotor response than DMSO
How it was run: as §1

## COc1cc([C@@H]2c3cc4c(cc3[C@@H](O[C@@H]3O[C@@H]5CO[C@@H](c6cccs6)O[C@H]5[C@H](O)[C@H]3O)[C@H]3COC(=O)[C@H]23)OCO4)cc(OC)c1O [Teniposide]
[1]
  difference in excitability: -5.17
[2]
  difference in startle response: -1.26
[3]
  difference in activity during first hour: -12
[4]
  difference in habituation to acoustic stimuli: 3.62
[5]
  difference: -8.33

## C[C@@H](O)[C@H]1C(=O)N2C(C(=O)O)=C(S[C@@H]3CN[C@H](C(=O)Nc4cccc(C(=O)O)c4)C3)[C@H](C)[C@H]12 [Ertapenem (sodium salt)]
[1]
  difference in excitability: 3.87
[2]
  difference in startle response: 3.36
[3]
  difference in activity during first hour: 14.7
[4]
  difference in habituation to acoustic stimuli: 7.59
[5]
  difference: 3.82

## CN(C)c1nc(N(C)C)nc(N(C)C)n1 [Altretamine]
[1]
  difference in excitability: -0.899
[2]
  difference in startle response: -2.53
[3]
  difference in activity during first hour: -6.9
[4]
  difference in habituation to acoustic stimuli: -1.7
[5]
  difference: 0.893

## COc1cc2nc(N3CCN(C(=O)C4CCCO4)CC3)nc(N)c2cc1OC (stereo not given) [Terazosin (hydrochloride)]
[1]
  difference in excitability: 18.5
[2]
  difference in startle response: 10.8
[3]
  difference in activity during first hour: -10.2
[4]
  difference in habituation to acoustic stimuli: 1.1
[5]
  difference: 13.9

## CN1CCc2cccc3c2[C@H]1Cc1ccc(O)c(O)c1-3 [(-)-Apomorphine (hydrochloride hydrate)]
[1]
  difference in excitability: 19.8
[2]
  difference in startle response: -2.6
[3]
  difference in activity during first hour: -20.1
[4]
  difference in habituation to acoustic stimuli: -5.47
[5]
  difference: -13

## Clc1ccc(COC(Cn2ccnc2)c2ccc(Cl)cc2Cl)cc1 (stereo not given) [Econazole (nitrate)]
[1]
  difference in excitability: 7.22
[2]
  difference in startle response: -9.26
[3]
  difference in activity during first hour: -22.1
[4]
  difference in habituation to acoustic stimuli: -11.9
[5]
  difference: -16.9

## CC(CN1c2ccccc2Sc2ccccc21)N(C)C (stereo not given) [Promethazine (hydrochloride)]
[1]
  difference in excitability: 7.65
[2]
  difference in startle response: -2.21
[3]
  difference in activity during first hour: 16.6
[4]
  difference in habituation to acoustic stimuli: -3.09
[5]
  difference: 4.32

## C[N+]1(C)[C@@H]2C[C@@H](OC(=O)C(O)(c3cccs3)c3cccs3)C[C@H]1[C@@H]1O[C@@H]12 [Tiotropium (bromide)]
[1]
  difference in excitability: -0.664
[2]
  difference in startle response: -4.87
[3]
  difference in activity during first hour: -7.11
[4]
  difference in habituation to acoustic stimuli: -4.6
[5]
  difference: -6.76

## CS(=O)(=O)c1cccc(C[C@H](NC(=O)c2c(Cl)cc3c(c2Cl)CCN(C(=O)c2ccc4ccoc4c2)C3)C(=O)O)c1 [Lifitegrast]
[1]
  difference in excitability: 5.68
[2]
  difference in startle response: 2.04
[3]
  difference in activity during first hour: 16.5
[4]
  difference in habituation to acoustic stimuli: 0.0295
[5]
  difference: 7.02

## OC[C@H]1O[C@@H](c2ccc(Cl)c(Cc3ccc(O[C@H]4CCOC4)cc3)c2)[C@H](O)[C@@H](O)[C@@H]1O [Empagliflozin]
[1]
  difference in excitability: 2.31
[2]
  difference in startle response: -2.32
[3]
  difference in activity during first hour: 18.8
[4]
  difference in habituation to acoustic stimuli: -5.57
[5]
  difference: 4.06

## O=C1NC(=O)C(c2ccccc2)(c2ccccc2)N1 [Phenytoin]
[1]
  difference in excitability: -0.551
[2]
  difference in startle response: -0.35
[3]
  difference in activity during first hour: -12.3
[4]
  difference in habituation to acoustic stimuli: 5.69
[5]
  difference: 0.724

## CCCCCCCCCCCCCCCC(=O)OC/C=C(C)/C=C/C=C(C)/C=C/C1=C(C)CCCC1(C)C [Retinyl Palmitate]
[1]
  difference in excitability: 6.81
[2]
  difference in startle response: 5.22
[3]
  difference in activity during first hour: 3.08
[4]
  difference in habituation to acoustic stimuli: 2.4
[5]
  difference: -4.44

## CCc1cc2c(cc1CC)CC(NC[C@H](O)c1ccc(O)c3[nH]c(=O)ccc13)C2 [Indacaterol]
[1]
  difference in excitability: -0.786
[2]
  difference in startle response: 4.28
[3]
  difference in activity during first hour: -1.22
[4]
  difference in habituation to acoustic stimuli: 3.2
[5]
  difference: -2.46

## O=c1[nH]c(=O)n([C@H]2C[C@H](O)[C@@H](CO)O2)cc1C(F)(F)F [Trifluorothymidine]
[1]
  difference in excitability: -0.163
[2]
  difference in startle response: -3.06
[3]
  difference in activity during first hour: 5.45
[4]
  difference in habituation to acoustic stimuli: -4.69
[5]
  difference: 1.93

## OC(CNCC(O)C1CCc2cc(F)ccc2O1)C1CCc2cc(F)ccc2O1 (stereo not given) [Nebivolol (hydrochloride)]
[1]
  difference in excitability: 9.49
[2]
  difference in startle response: -4.14
[3]
  difference in activity during first hour: 2.55
[4]
  difference in habituation to acoustic stimuli: -2.7
[5]
  difference: -10.6

## C[n+]1ccccc1/C=N/O [Pralidoxime (chloride)]
[1]
  difference in excitability: 1.97
[2]
  difference in startle response: -3.28
[3]
  difference in activity during first hour: 6.01
[4]
  difference in habituation to acoustic stimuli: 2.57
[5]
  difference: 1.74

## Nc1cc(N2CCCCC2)nc(N)[n+]1[O-] [Minoxidil]
[1]
  difference in excitability: 2.04
[2]
  difference in startle response: 3.09
[3]
  difference in activity during first hour: -1.78
[4]
  difference in habituation to acoustic stimuli: -5.41
[5]
  difference: -0.063

## CC(CCc1ccccc1)NCC(O)c1ccc(O)c(C(N)=O)c1 (stereo not given) [Labetalol (hydrochloride)]
[1]
  difference in excitability: 3.49
[2]
  difference in startle response: 0.137
[3]
  difference in activity during first hour: 5.09
[4]
  difference in habituation to acoustic stimuli: 3.73
[5]
  difference: -2.36

## CN(C)CCCN1c2ccccc2CCc2ccccc21 [Imipramine (hydrochloride)]
[1]
  difference in excitability: 14.5
[2]
  difference in startle response: -8.78
[3]
  difference in activity during first hour: -16.4
[4]
  difference in habituation to acoustic stimuli: -11.2
[5]
  difference: -6.91

## CC(=O)OC(C)C[N+](C)(C)C (stereo not drawn) [Acetyl-β-methylcholine (chloride)]
[1]
  difference in excitability: 1.77
[2]
  difference in startle response: 1.22
[3]
  difference in activity during first hour: 3.93
[4]
  difference in habituation to acoustic stimuli: 15
[5]
  difference: 1.43

## CC(C)N1CCN(c2ccc(OCC3COC(Cn4cncn4)(c4ccc(Cl)cc4Cl)O3)cc2)CC1 (stereo not given) [Terconazole]
[1]
  difference in excitability: 18
[2]
  difference in startle response: -1.46
[3]
  difference in activity during first hour: 2.36
[4]
  difference in habituation to acoustic stimuli: -6.11
[5]
  difference: 0.243

## CC(=O)Oc1cc2c(s1)CCN(C(C(=O)C1CC1)c1ccccc1F)C2 (stereo not given) [Prasugrel]
[1]
  difference in excitability: -1.17
[2]
  difference in startle response: 0.187
[3]
  difference in activity during first hour: -0.362
[4]
  difference in habituation to acoustic stimuli: 8.33
[5]
  difference: 9.86

## CN1CC(=O)N2[C@H](c3ccc4c(c3)OCO4)c3[nH]c4ccccc4c3C[C@@H]2C1=O [Tadalafil]
[1]
  difference in excitability: 3.64
[2]
  difference in startle response: 1.33
[3]
  difference in activity during first hour: 0.0422
[4]
  difference in habituation to acoustic stimuli: 3.67
[5]
  difference: 6.23
